High-throughput results as filed in PubChem.
Only some compounds are listed: those with a hit (about 21% of all), similar ones and a draw of the others.
Cycloheximide cs: affects cycloheximide protein synthesis inhibition readout, counter-screen. cell reporter, cycloheximide protein synthesis inhibition counterscreen. max response, %. 300,000 compounds, 12% hits. AID 2314; in the data active means max response mostly above about 13%, no sharp cut-off; inactive means mostly below about 14%; further: read at 38.3 µM for the half of the compounds with a filed dose; 0% is about no effect
Shiga inhibitor: Shiga toxin inhibition; inhibition, % at 38.7 µM; 290,000 compounds, 9.2% hits; Vero cells, Shiga toxin protein synthesis inhibition reporter; in the data active means inhibition mostly above about 28%, no sharp cut-off; inactive means mostly below about 43%; further: 0% is about no effect
Pf growth 48h: P. falciparum growth inhibition at 48 hours (one generation); Potency, µM (series often up to 28.7 µM), without a hit: at the top dose activity change, negative = inhibition, usual class: inhibitors; 310,000 compounds, 5.9% hits; P. falciparum luciferase growth in erythrocytes, 48 h; further: potency means the concentration at half of the fitted maximal effect; on the % scale 0 is the no-effect control and ±100 the full control effect
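Compounds are pin-transferred into medium, infected erythrocytes (2% hematocrit, 0.1% parasitemia final) are added, and plates sit one parasite generation at 37 C in 5% CO2. Detection reagent is then added and luminescence measured.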
Pf growth 96h: P. falciparum growth inhibition at 96 hours; P. falciparum luciferase reporter growth, 96 h; 320,000 compounds, 6.9% hits; Potency, µM (highest dose often 28.7 µM), without a hit: at the highest dose activity change, negative = inhibition, most hits filed as inhibitors; AID 504834; further: potency means the concentration at half of the fitted maximal effect; on the % scale 0 is the no-effect control and ±100 the full control effect
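Parasite growth measured via integrated firefly luciferase reporter in P. falciparum. Infected erythrocytes at 2% hematocrit, 0.05% parasitemia final were treated 96 hours at 37 C under 5% CO2, and luminescence was read.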
Active calls of the source: *; i = inactive; u = inconclusive; x = no result shown; + = active, no number; ! = not confirmed by another sample; [ ] = remark or other dose. Unless noted, the call rests on the fitted dose curve; in most records, active means well fitted inhibition curve with a large enough effect; inconclusive means small, poorly fitted or top-dose-only effect, or another doubt; inactive means no such curve, though single readings can be large or run the other way.

SMILES	Cycloheximide cs	Shiga inhibitor	Pf growth 48h	Pf growth 96h
O=C(CSc1nnc(C2CCCCC2)o1)Nc1ccccc1Cl	15	71*	122%	-7%
CCOC(=O)c1cnc2c(ccc3ccccc32)c1NCCN(C)C	10	28	0%	12%
CCS(=O)CCSc1nc2ccccc2s1 (configuration not stated)	32*	121*	127%	-7%
CCOC(=O)C1CCCN(S(=O)(=O)CCNC(=O)c2ccc3c(c2)OCO3)C1 (configuration not stated)	x	x	u	-23%
CC(c1ccco1)N(C(=O)COc1ccc(Cl)cc1)c1ccccn1 (configuration not stated)	39*	135*	76%	-18%
CCOC(=O)N1CCN(C(=O)c2cccn3c(=O)c4sccc4nc23)CC1	0	-3	27%	2.3µM*
COc1cc(NC(=O)c2cc(S(=O)(=O)N3CCCCC3)c[nH]2)cc(OC)c1	6	8	u	u
CCc1ccc(-c2nc(CN3CCC(C(=O)NCc4ccc(F)cc4)CC3)c(C)o2)cc1	29	36	13µM*	u
CCN(C(=O)COC(=O)C1CC1C)c1c(N)n(Cc2ccccc2)c(=O)[nH]c1=O (configuration not stated)	x	x	-20%	6%
CC1CCN(c2ccc(C(=O)NCc3cccs3)cn2)CC1	52*	78	u	u
COc1cccc(-c2csc(N3CCN(C(=S)Nc4ccc(Cl)cc4)CC3)n2)c1	24*	75*	u	10µM*
CN(CC(=O)OCC(=O)NCc1ccccc1)S(=O)(=O)c1ccc(Cl)cc1	-2	-5	-10%	25%
O=C1CN(C(=O)C2CCC(=O)N(CCc3ccc(Cl)cc3)C2)CCN1 (configuration not stated)	-1	-6	0%	1%
COC(=O)c1sc(S(=O)(=O)Nc2ccc(Br)cc2)c(C(=O)OC)c1C	-2	-13	21%	40%
CN(CC(=O)NCCc1ccc(S(N)(=O)=O)cc1)Cc1ccc(Cl)cc1Cl	-8	-10	-12%	-8%
O=C(O)c1ccc(N/N=C/C=C/c2ccc([N+](=O)[O-])o2)cc1	12	44	-1%	u
Cc1cc(C)cc(N(C(C)C(=O)N2CCCC2)S(C)(=O)=O)c1 (configuration not stated)	-2	3	-1%	72%
COc1ccc(C[C@H]2CN3C(=NC[C@@H]3C)N2CCNC(=O)CCC2CCCCC2)cc1	-1	-4	u	u
O=C(COc1cc(F)ccc1[N+](=O)[O-])Nc1cc(S(=O)(=O)N2CCCC2)ccc1Cl	x	x	2%	u
OCC1(CCCc2ccccc2)CCN(Cc2cnc(N3CCOCC3)s2)CC1	-1	-3	-8%	9.3µM*
COc1ccc(CNC(=O)c2noc3c2CCCCC3)cc1	25*	85*	37%	u
NC12CC3CC(C1)CC(O)(C3)C2	-3	-20	15%	10µM*
O=C(NNC(=O)c1sccc1-n1cccc1)c1ccc(Cl)cc1	0	-8	u	0.33µM*
CC(=O)NCCC(=O)Nc1cc(S(=O)(=O)N2CCOCC2)ccc1Oc1ccccc1	-2	-7	-11%	12µM*
COC(=O)Cn1c(=O)c2c(nc3n2CCCN3CCc2ccccc2)n(C)c1=O	-3	-4	-14%	u
SMILES	Cycloheximide cs	Shiga inhibitor	Pf growth 48h	Pf growth 96h
Cc1cc(-c2nnc(CCC(=O)NCc3cccc(C(F)(F)F)c3)o2)no1	21*	29	-20%	u
CC(c1ccco1)N(C(=O)c1ccccc1F)c1ccccn1 (configuration not stated)	9	21	0%	16%
CSc1nncc(-c2ccc(F)cc2)n1	14*	24	u	u
COc1ccc(OC)c(NCc2cccn2-c2nnc(N3CCC(C)CC3)s2)c1	31*	69*	x	x
CCCCNC(=O)Nc1nc2ccccc2s1	57	71*	i	227%
O=C(Nc1cnc2ccccn2c1=O)c1ccc(Cl)cc1Cl	44*	96*	425%	i
CC(C)(C)C(=O)NC1(C(F)(F)F)NC(=O)N(c2ccc(F)cc2)C1=O (configuration not stated)	-1	21	-12%	12µM*
O=C(N1CCOCC1)N1CCN(S(=O)(=O)c2cccc([N+](=O)[O-])c2)CC1	1	24	17%	28%
CCc1c(C)sc2nc(C(C)C)nc(SCC(=O)N3CCc4ccccc4C3)c12	-2	12	12µM*	13µM*
C/C(=N\Nc1ccccn1)c1ccc(OC(F)F)cc1	18	38*	5%	57%
N#C/C(=N/Nc1ccc([N+](=O)[O-])cc1)C(=N)N1CCCCC1	31*	104*	329%	u
O=C(O)CCC(=O)Nc1cccc(-c2csc(-c3ccccc3)n2)c1	3	-16	8%	50%[5.75 µM]
COc1cc(CNCc2cc(OC)c(OC)c(OC)c2)cc(OC)c1	-3	1	-18%	u
Cc1ccc(NC2CCCN(C(=O)c3cnsn3)C2)cc1C (configuration not stated)	7	2	5%	0%
CCCCn1nc(C(=O)N[C@@H](CCSC)c2nc3ccccc3[nH]2)c2ccccc2c1=O	-3	21	u	12µM*
CCCCOCC(O)CN1CCN(C(C)=O)CC1 (configuration not stated)	-4	-7	23%	8.3µM*
Cn1c2ccccc2c2cc(/C=N/NC(=O)c3ccc(O)cc3O)ccc21	32*	72*	-30%	37%
COc1cc(CN(C(=O)c2ccco2)c2ccc(C)cc2)ccc1O	-1	-1	12µM*	u
O=C(Nc1nc2cc3c(cc2s1)OCO3)c1ccc(N2C(=O)CCC2=O)cc1	0	19	2%	8%
CC(=O)c1c(C)[nH]c(C(=O)OCc2c(F)cccc2Cl)c1C	8	7	-16%	22%
Cc1ccc(S(=O)(=O)N(CC(=O)N2CCOCC2)c2ccc(C(C)C)cc2)cc1	16	-17	-18%	10µM*
Cc1ccc(C(=O)N2CCC3(CC2)NCCc2[nH]cnc23)cc1C	-3	22	18%	23%
CCOCCCNC(=O)c1cccc(OC2CCN(S(C)(=O)=O)CC2)c1	30*	35*	28%	-16%
COC(=O)c1ccccc1NC(=O)c1sc(Cl)nc1C	15*	80*	-2%	-7%
CCN1C(=O)CC(N2CCN(c3ccc(C(=O)c4ccccc4)cc3)CC2)C1=O (configuration not stated)	64*	106*	u	x
SMILES	Cycloheximide cs	Shiga inhibitor	Pf growth 48h	Pf growth 96h
OCCNc1c2ccccc2nc2ccccc12	3	18	u	u
Clc1ccc(Cn2c(CN3CCCC3)nc3ccccc32)cc1	-3	-8	u	4.1µM*!
COc1ccc(-c2csc(NC(=S)NC(=O)/C=C/c3ccccc3)n2)cc1Br	9	-3	7%	-20%
O=C(Nc1ccnn1C1CCN(C(=O)Cc2cccc(Cl)c2)CC1)C1CC1	3	20	-7%	13µM*
COc1ccc(C(=O)N/C(=C\c2cn(S(=O)(=O)N(C)C)c3ccccc23)C(=O)NCCCn2ccnc2)cc1	-7	-9	12µM*	24%
O=C(NCc1ccco1)c1cnn2c(C(F)(F)F)cc(-c3cccs3)nc12	2	-6	u	9.3µM*
CCOC(=S)SCc1cn2ccccc2n1	30*	42*	-3%	-11%
C#CCOCCOCCOCCNc1nc(N2CCN(C(=O)Cn3cc(CCCN=C(N)N)nn3)CC2)nc(N2CCN(C(=O)Cn3cc(CCCN=C(N)N)nn3)CC2)n1	-2	-15	u	0.033µM*
CC(C)(Oc1ccc(Cl)cc1)C(=O)NCC1CCCO1 (configuration not stated)	x	x	32%	-2%
